Screens (PubChem BioAssay)
This is a sample that favours compounds with a hit; in the whole collection about 3.3% have one here.
Gli-Sufu antag = Gli-Sufu pathway antagonists, primary screen, luciferase luminescence, Sufu-KO-LIGHT cells, uHTS. Sufu-KO-LIGHT fibroblasts, Gli luciferase reporter luminescence. inhibition, % at 5 µM. 340,000 tested, 0.74% active;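 active = inhibition above about 55%, limit read from the data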
Jurkat NFkB inh = inhibitors of induced NF-kB luciferase reporter, primary screen, TCR NF-kB activation inhibitor project, cell-based, luminescence, uHTS | Jurkat, PMA/ionomycin-induced NF-kB luciferase reporter | inhibition, % at 4 µM | 330,000 tested, 0.53% active; in the data active = inhibition above about 50%
697 NFkB inh = inhibitors of PMA/ionomycin-induced NF-kB reporter, 697 cells, primary screen, B-cell NF-kB inhibitor project, cell-based, luminescence, uHTS. inhibition, % at 4 µM. 697 B-cell NF-kB luciferase reporter, 16 h. 330,000 tested, 0.33% active; in the data active = inhibition above about 35%
SMARCA2 activ = SMARCA2 (BRM) function activators, primary screen, cell-based, luminescence, high throughput. MG213 cells, MMTV-luciferase reporter, dexamethasone, overnight. activation, % at 9.1 µM. 370,000 tested, 1% active. AID 652017, 2013; in the data active = activation above about 7.8%
esBAF inh = Bmi1 luciferase reporter increase in mESCs, primary screen, esBAF inhibitor project, mouse ES cells, Bmi1 luciferase knock-in, single point | 24 h; 100% = twice the neutral-well signal | reporter increase, % at 12.5 µM | 350,000 tested, 2% active | AID 602393, 2012; in the data active = activation above about 40%;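 note: a rise in the Bmi1 reporter signal indicates esBAF inhibition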
Gli antag conf = Gli-SUFU pathway antagonists, confirmation, single concentration, luciferase luminescence, Sufu-KO-LIGHT cells | shares compounds with Gli-Sufu antag | Gli luciferase reporter | inhibition, % at 5 µM | 2,500 tested, 40% active;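 active = mean inhibition at 5 µM reaching about 45%, limit read from the data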
SufuKO cytotox = cytotoxicity in Sufu-KO-LIGHT cells, confirmation, cytotoxicity control for Gli-SUFU antagonist project, cell-based, ATP luminescence, single concentration; shares compounds with Gli-Sufu antag; cytotoxicity, % at 5 µM; 2,500 tested, 32% active; AID 651994, 2013;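 active = mean cytotoxicity at 5 µM above about 25%, limit read from the data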;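 note: cells exposed to compound overnight for roughly 16 to 18 hours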
Wnt3a counter = Wnt3a reporter signal inhibition, confirmation, counter-screen for Gli-SUFU antagonist project, Wnt-LIGHT cells, luminescence, single concentration; shares compounds with Gli-Sufu antag; Wnt3a-driven luciferase reporter; inhibition, % at 6.25 µM; 2,500 tested, 20% active;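 active = mean inhibition above about 25%, limit read from the data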
Hits are given with their value; i = inactive; nt = not tested or not shown.

SMILES | Gli-Sufu antag | Jurkat NFkB inh | 697 NFkB inh | SMARCA2 activ | esBAF inh | Gli antag conf | SufuKO cytotox | Wnt3a counter
CC(C)NC(=O)Nc1ccc2c(c1)C(=O)N([C@H](C)CO)C[C@H](C)[C@@H](CN(C)CC1CC1)OCCCC[C@H](C)O2 | nt | nt | nt | nt | i | nt | nt | nt
CCc1cc(C(=O)NC2CCCN(Cc3ccccc3F)C2)n(C)n1 (stereo not given) | 65 | i | i | i | i | i | i | i
COc1ccc(-n2c(-c3ccc(Br)cc3)c[n+]3c2CCCCC3)cc1 | 88 | i | i | i | nt | 86 | 41 | i
COC(=O)c1ccc(OCC(O)CN2CCc3cc(OC)c(OC)cc3C2c2ccccc2)cc1 (stereo not given) | 58 | i | i | i | i | i | i | i
COc1ccc2c(c1OC)C(=O)N1c3ccccc3C(=O)N(c3ccccc3F)C21 (stereo not given) | i | i | i | i | i | nt | nt | nt
CN(C(=O)CCNC(=O)N1CC(=O)Nc2ccccc21)C1CCCCC1 | 57 | i | i | i | i | i | i | i
Cc1ccc(N=c2c([N+](=O)[O-])nn(-c3ccc4c(c3)OCCO4)n2O)cc1F | 61.0 | i | i | i | nt | 64.7 | i | 69.8
C[C@@H]1CN([C@@H](C)CO)C(=O)Cc2cc(NC(=O)CCN3CCOCC3)ccc2O[C@H]1CN(C)Cc1ccc(Oc2ccccc2)cc1 | nt | nt | nt | nt | i | nt | nt | nt
COCCN(C(=O)CSc1nnc(-c2ccccc2F)n1N)c1c(N)n(Cc2ccccc2)c(=O)[nH]c1=O | i | i | i | i | i | i | i | i
O=C(C1=C[C@H](c2coc3ccccc3c2=O)C[C@H](OCc2ccc(CO)cc2)O1)N1CCN(Cc2ccc3c(c2)OCO3)CC1 | i | i | i | i | i | i | i | i
C[C@H](O)C#Cc1cnc2c(c1)C(=O)N([C@@H](C)CO)C[C@H](C)[C@H](CN(C)C(=O)Nc1ccc(C(F)(F)F)cc1)O2 | nt | nt | nt | nt | i | nt | nt | nt
O=C(C[C@@H]1C[C@@H]2c3cc(NC(=O)NC4CCCCC4)ccc3O[C@@H]2[C@H](CO)O1)NCC(F)(F)F | nt | nt | nt | nt | i | nt | nt | nt
COc1ccc(NC(=O)N[C@H]2CC[C@H](CCNS(=O)(=O)c3ccccc3F)O[C@H]2CO)cc1 | nt | nt | nt | nt | i | nt | nt | nt
COc1ccc(CNC(=O)CSc2ncn[nH]2)cc1 | 87.4 | i | i | i | i | i | i | i
COc1ccc(N(CC(=O)NCc2ccc(F)cc2)C(=O)CCC(=O)Nc2ccccn2)cc1 | 69 | i | i | i | i | i | i | i
COCc1cc(=O)n2[nH]c(-c3cccc(Br)c3)cc2n1 | i | i | i | i | i | nt | nt | nt
CC1=C(/C=C/C(C)=C/C=C/C(C)=C\C(=O)O)C(C)(C)CCC1 | i | i | i | i | i | nt | nt | nt
CC(=O)N1[C@@H]2c3ccc(C4=CCCC4)c(=O)n3C[C@@H]2[C@@H](CO)[C@@H]1C(=O)N1CCCCC1 | nt | nt | nt | nt | i | nt | nt | nt
Cc1ccccc1-c1cnc2c(c1)C(=O)N([C@H](C)CO)C[C@@H](C)[C@H](CN(C)C(=O)c1ccc(F)cc1)O2 | nt | nt | nt | nt | i | nt | nt | nt
CN(CC(=O)Nc1ccc(F)cc1)C(=O)COC(=O)c1cc(Br)c(Br)s1 | 65 | nt | nt | i | i | i | i | i
COc1cccc(CNc2ccc(S(N)(=O)=O)cc2)c1OCc1ccccc1F | i | i | i | i | nt | nt | nt | nt
CCN(CC)CCNC1=NCCn2c1cc1cc(OC)ccc12 | i | i | i | i | i | nt | nt | nt
CCC(CC)CN1C(N(C)C)=NC[C@@H]1CC(C)C | 56 | i | i | i | i | 51 | i | i
Clc1ccc(-n2cc(-c3ccc(Br)cc3)[n+]3c2CCCCC3)cc1 | i | i | i | i | nt | 68 | 26 | i
Cc1ccccc1-c1ccc2c(c1)O[C@H](CN(C)CC1CC1)[C@H](C)CN([C@@H](C)CO)S2(=O)=O | nt | nt | nt | nt | i | nt | nt | nt
COc1ccc(C(=O)c2sc(Nc3ccccc3)nc2N)cc1 | i | i | i | i | i | nt | nt | nt
